PubChem BioAssay (EPA / NIEHS)
“And” between values parts separate entries of the source, which are not always exact repeats. Equal values may be shown once. Results filed as inconclusive are left out. More than one record can exist for a structure, and the calls need not agree. The source made the active and inactive calls. The calls were made as follows, unless noted: active = hit-call score of the fitted dose curve at least 0.9, where 1 is the maximum; inactive = score below 0.9.

Tests used:
[1] = CCTE_Mundy_HCI_Cortical_Synap_Neur_Matur_CellBodySpotCount: CCTE's Synaptogenesis and Neurite Maturation Assay in rat cortical cells for Cell Body Spot Count, Mundy Lab (AID 2284223)
Summary of the method: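 Chemicals were applied to AraC-treated rat primary cortical cells at DIV 7 and measured at DIV 12. Fixed cells were labelled for MAP2, synaptophysin and nuclei, and high-content imaging gave cell body synaptophysin spot counts per neuron relative to DMSO.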

[2] = CCTE_Mundy_HCI_hNP1_Pro_ResponderAvgInten: CCTE's Proliferation Assay in human neuroprogenitor cells, Mundy Lab (AID 2284224; active = hit-call score of the fitted dose curve at least 0.9, where 1 is the maximum;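 also: human neural progenitor cells hNP1 derived from WA09 embryonic stem cells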)
Summary of the method: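 Human neuroprogenitors (hNP1, WA09 lineage) receive test chemical after 40 to 44 hours of attachment. A four-hour BrdU pulse begins twenty hours later, followed by fixation and high content imaging; signal is referenced to DMSO controls.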

[3] = UKN4_HCS_LUHMES_cell_viability: Viability Assessment in the University of Konstanz (UKN) Leist Lab Neurite Outgrowth Assay in human LUHMES cells (UKN4) (AID 2284232)
Summary of the method: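 Day-2 differentiated LUHMES, 30000 cells/well, dosed ~30 min–2 h post-seeding; 24 h treatment incl. staining; Hoechst H-33342 + calcein-AM at 23.5 h; HCS imaging; DMSO-normalized, bidirectional fit.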

[4] = BSK_BT_PBMCCytotoxicity: PBMC Cytotoxicity Assessment in the BioMAP Diversity Plus: BT Assay (AID 2284225); conditions: primary human B cells with PBMC;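 also: PBMC viability measured by Alamar Blue dye reduction fluorescence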
Summary of the method: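 Primary human co-culture of B cells and PBMC, pre-dosed 1 h then activated with SEB and TSST-1. Cytotoxicity is taken from Alamar Blue dye reduction, added for 6 h at the end of a 90 h incubation.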

[5] = read-out: Secreted IgG (sIgG), gene 3500; assay: BSK_BT_sIgG: BioMAP Diversity Plus: BT Assay for Secreted IgG (sIgG) Biomarker Activity (AID 2284226); conditions: primary human B cells with PBMC
Summary of the method: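 Human B cell/PBMC co-culture; compound exposure 24 h; sIgG by ELISA; gain-of-signal fit vs DMSO baseline.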

[6] = BSK_BT_Bcell_Proliferation: Viability Assessment in the BioMAP Diversity Plus: BT Assay for B cell Proliferation (AID 2284227); conditions: primary human B cells with PBMC
Summary of the method: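 Using a human primary B cell–PBMC co-culture, the assay measures total protein by sulforhodamine B absorbance as a gauge of proliferation after 72 h. Analysis followed the positive fitting direction with DMSO as baseline.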

[7] = read-out: Interleukin 6 (IL6), IL6 (gene 3569); assay: BSK_BT_xIL6: BioMAP Diversity Plus: BT Assay for Interleukin 6 (IL6) Biomarker Activity (AID 2284228); conditions: primary human B cells with PBMC
Summary of the method: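 IL-6 secretion measured (Luminex xMAP) in human primary B cell + PBMC co-culture at 24 h of chemical exposure; DMSO served as negative control and activity baseline, with curves fitted for increase.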

[8] = read-out: Interleukin 17A (IL17A), IL17A (gene 3605); assay: BSK_BT_xIL17A: BioMAP Diversity Plus: BT Assay for Interleukin 17A (IL17A) Biomarker Activity (AID 2284229); conditions: primary human B cells with PBMC
Summary of the method: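 Human primary B cells plus PBMC, treated 24 h with chemicals; supernatant IL-17A quantified on Luminex xMAP beads. Gain of signal over DMSO control scored as activity.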

[9] = read-out: Tumor necrosis factor (Homo sapiens) (UniProt P01375); assay: BSK_BT_xTNFa: BioMAP Diversity Plus: BT Assay for Tumor necrosis factor alpha (TNF-alpha) Biomarker Activity (AID 2284230); conditions: primary human B cells with PBMC
Summary of the method: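 Endpoint derived in the positive direction versus DMSO vehicle. Cells: B cells together with PBMC, exposed 24 h before TNF-alpha in the medium was read on the Luminex xMAP platform.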

[10] = read-out: Vascular cell adhesion molecule 1 (VCAM1), VCAM1 (gene 7412); assay: BSK_MyoF_VCAM1: BioMAP Diversity Plus: MyoF Assay for Vascular cell adhesion molecule 1 (VCAM1) Biomarker Activity (AID 2284231); conditions: primary human lung fibroblasts
Summary of the method: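 VCAM-1 levels, lung fibroblasts, ELISA, 24 h exposure, increase scored relative to DMSO.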

Measured: AC50

Sequence of Tumor necrosis factor (Homo sapiens) (P01375 whole entry, looked up): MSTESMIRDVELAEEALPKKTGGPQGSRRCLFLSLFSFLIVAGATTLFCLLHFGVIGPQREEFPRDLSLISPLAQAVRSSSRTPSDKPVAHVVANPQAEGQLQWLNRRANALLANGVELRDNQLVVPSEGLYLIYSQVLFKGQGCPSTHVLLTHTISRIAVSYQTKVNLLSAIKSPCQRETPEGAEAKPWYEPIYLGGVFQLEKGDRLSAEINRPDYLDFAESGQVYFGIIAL

Nc1ccn([C@@H]2O[C@H](CO)[C@@H](O)[C@@H]2O)c(=O)n1
active: [1] 11.7 µM | [2] 9.56 nM and 3.83 nM
inactive: [1] | [3]

NNC(=O)c1ccncc1
inactive: [1]

OCc1c[nH]c2ccccc12
inactive: [4] | [8] | [9] | [10]
active: [5] 30.8 µM | [6] 3.97 µM | [7] 3.97 µM

Cn1cc[nH]c1=S
inactive: [1]

C[Si](C)(C)C(F)(F)C(F)(F)C(F)(F)F
not listed: [1] | [2] | [3]
inactive: all other assays above

FC(F)=C(F)C(F)(F)C(F)(F)C(F)(F)C(F)(F)C(F)(F)C(F)(F)F
not listed: [1] | [2] | [3]
inactive: all other assays above

FC(F)C(F)(F)COCC1CO1 (centres undefined)
not listed: [1] | [2] | [3]
inactive: all other assays above

NC(=O)N1c2ccccc2C=Cc2ccccc21
inactive: [1] | [3]

c1ccc2cc3ccccc3cc2c1
inactive: [1]

FC(F)(F)COC(OCC(F)(F)F)OCC(F)(F)F
not listed: [1] | [2] | [3]
inactive: all other assays above

OC(Cn1cncn1)(Cn1cncn1)c1ccc(F)cc1F
inactive: [1]

CCCC(CCC)C(=O)O
inactive: [1] | [3]

C[C@]12C=CC(=O)C=C1CC[C@H]1[C@@H]3C[C@@H](O)[C@](O)(C(=O)CO)[C@@]3(C)C[C@H](O)[C@@]12F
active: [1] 15 µM
inactive: [2]
